DT40 TDP1 CPT: DT40-hTDP1 cell growth loss with CPT; chicken DT40 Tdp1-/-;hTDP1 cells + 20 nM CPT, ATP luminescence, 48 h; Potency, µM (series often up to 46.2 µM), usual class: inhibitors; 420,000 tested, 12% active; also: nearly all actives have a fitted effect of over 55% in size
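Cell growth measured by CellTiter-Glo luminescence after a minimum 48 h, 37 C compound exposure with 20 nM CPT in Tdp1-knockout DT40 cells stably expressing hTDP1, seeded 400/well; qHTS titration format.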
HT1080 IDH1KD tx: HT-1080 IDH1 knockdown cell toxicity (counter line); HT-1080 IDH1 knockdown viability, ATP luminescence, 48 h; Potency, µM (doses to about 46.1 µM), actives largely listed as cytotoxic; 360,000 tested, 2% active
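After a 2 h attachment period, IDH1KD HT-1080 cells took pin-transferred compound for 48 h at 37 °C; ATP-based luminescence after 10 min room-temperature reagent incubation reported viability.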
IL1B secr inh: blocks inflammasome-driven IL-1 beta release. THP-1 LPS/ATP IL-1B secretion, AlphaLISA, 16 h; stronger effect = lower value. activity change, % at 57.5 µM. 360,000 tested, 4.7% active. AID 743279; in the data active = activity change below about -50%; inconclusive = mostly about -30% to -49%
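THP-1 cells pretreated 1 hr with compounds (up to 57.5 uM final), then stimulated with LPS (250 ng/mL final) plus ATP (1.25 mM final); secreted IL-1B measured by AlphaLISA after 16 hr, decreased signal indicating inhibition.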
HT1080NT lethal: kills 2HG-producing HT-1080-NT fibrosarcoma cells | HT-1080-NT fibrosarcoma viability, CellTiter-Glo ATP luminescence, 48 h | Potency, µM (series often up to 46.1 µM), actives largely listed as cytotoxic | 360,000 tested, 1.6% active | AID 686970;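 also: NT is the 2HG producing partner of a matched IDH1 knockdown line; nearly all actives have a fitted effect of over 55% in size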
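Luminescent CellTiter-Glo readout after 48 hours of compound exposure at 37 degrees C defined viability of HT-1080-NT cells. Activity was normalized to DMSO wells and cell-free media wells; concentration-response curves were fitted and assigned curve classes.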
TDP1 cell noCPT: qHTS for Inhibitors of human tyrosyl-DNA phosphodiesterase 1 (TDP1): qHTS in cells in absence of CPT; DT40 Tdp1-/- hTDP1 cells, no CPT, ATP luminescence, 48 h; 420,000 tested, 15% active; AID 686978, 2013; Potency, µM (top dose mostly 46.2 µM), hits mostly inhibitors; also: nearly all actives have a fitted effect of over 55% in size
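Chicken DT40 Tdp1-/- cells stably complemented with human TDP1 were seeded at 400 cells/well with DMSO in place of 20 nM camptothecin. After compound pinning, cells grew at least 48 hr at 37 °C; viability read by CellTiter-Glo luminescence.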
Of the large screens only hits and unclear results are named; the others gave an inactive call. Shown are actives, neighbours in structure and some others; about 19% of the full set was active somewhere. Unless noted, calls follow the shape of the dose curve; as a rule, active = well fitted curve in the direction sought with a large enough effect; inconclusive = small, poorly fitted or top-dose-only effect, or another doubt; inactive = no such curve, though single readings can be large; an effect the other way counts as inactive or inconclusive.

S=C(NCCN1CCCCC1)Nc1ccc(Br)cc1	TDP1 cell noCPT inconclusive
CC1(C)CC(=O)N(c2ccc(Cl)c(Cl)c2)C(=O)C1	none
CCOC(=O)Cn1cc(/C=N/NC(=O)c2cc3ccccc3o2)c2ccccc21	IL1B secr inh inconclusive, TDP1 cell noCPT inconclusive
Cc1cc(C)c2c(=O)cc(CSc3n[nH]c(C)n3)[nH]c2c1	none (no result: HT1080 IDH1KD tx, IL1B secr inh, HT1080NT lethal)
COCc1ccc(-c2c(-c3cc(OC)cc(OC)c3)oc(=O)c3cc(OC)c(OC)cc23)cc1	DT40 TDP1 CPT 16µM, TDP1 cell noCPT 21µM
COc1cc(CCC(=O)N2CCN(c3ncccn3)CC2)cc(OC)c1OC	none
O=C(C[C@H]1C/C=C\CC[C@@H](Cc2ccc(F)cc2)C(=O)OC[C@H]2CCCN2C1=O)N[C@H](CO)Cc1ccccc1	DT40 TDP1 CPT inconclusive, TDP1 cell noCPT 20.6µM
COc1ccc(-c2cccc(C3CC=CC4C3C(=O)N(Cc3ccccc3)C4c3ccc4ccccc4c3)c2)cc1 (centres undefined)	DT40 TDP1 CPT 18µM, TDP1 cell noCPT 15µM
CCn1c(SCC(=O)O)nc2sc3c(c2c1=O)CCC3	none
CCOc1cc2[nH]c(=O)n(CCCCC(=O)N3CCN(c4ccc(OC)cc4)CC3)c(=O)c2cc1OCC	DT40 TDP1 CPT 16µM, TDP1 cell noCPT 9.2µM (no result: HT1080 IDH1KD tx, IL1B secr inh, HT1080NT lethal)
Cc1cc(C)c(S(=O)(=O)N2CCOC2CNC(=O)C(=O)NCCCn2ccnc2)c(C)c1 (centres undefined)	none
CCOC(=O)N1CCC(NC(=O)c2ccc3c(c2)N(C)C(=O)/C(=C/c2cccc(OC)c2)S3)CC1	DT40 TDP1 CPT 18.4µM, TDP1 cell noCPT 18.4µM
Cn1cc(CN2CCN(Cc3ccccc3)CC2)c(-c2cccc(Cl)c2)n1	DT40 TDP1 CPT inconclusive, TDP1 cell noCPT inconclusive
Cn1c(=O)c(-c2ccccc2)nc2cnc(Oc3ccccc3)nc21	TDP1 cell noCPT inconclusive (no result: HT1080 IDH1KD tx, IL1B secr inh, HT1080NT lethal)
Cc1cccc(-n2c(C)nc3cc(C(=O)NC4CCCCCC4)ccc32)c1	DT40 TDP1 CPT 13µM, TDP1 cell noCPT 23µM (no result: HT1080 IDH1KD tx, IL1B secr inh, HT1080NT lethal)
CC1CC(C)CN(S(=O)(=O)N2CCC(C(=O)NCCC3=CCCCC3)CC2)C1 (centres undefined)	none
COC1CCN(Cc2cn(Cc3ccccc3)nc2-c2cc3ccccc3o2)CC1	DT40 TDP1 CPT inconclusive, HT1080 IDH1KD tx 26µM, IL1B secr inh inconclusive, HT1080NT lethal inconclusive, TDP1 cell noCPT 26µM
COc1ccc2[nH]c(C(=O)N3CCCN(Cc4ccc(F)cc4)CC3)cc2c1	DT40 TDP1 CPT inconclusive, IL1B secr inh -78, TDP1 cell noCPT inconclusive
CN1C(=O)[C@H]2[C@@H](c3ccc(C(F)(F)F)cc3)N[C@]3(CCCN(Cc4ccc(C(F)(F)F)cc4)C3=O)[C@H]2C1=O	DT40 TDP1 CPT 23.1µM, TDP1 cell noCPT 18.4µM
CCOC(=O)c1c(NC(=O)COc2ccccc2C#N)sc2c1CC(C)(C)NC2(C)C	DT40 TDP1 CPT 5.2µM, TDP1 cell noCPT 5.8µM
COc1ccc2oc(=O)c(C(=O)Nc3ccccc3O)cc2c1	TDP1 cell noCPT inconclusive
CCOC(=O)c1ccc(NS(=O)(=O)c2ccc3c(c2)CCCN3C(C)=O)cc1	HT1080 IDH1KD tx inconclusive, TDP1 cell noCPT inconclusive
COc1cccc(/C=N/NC(=O)c2ccc(=O)n(C)c2)c1O	DT40 TDP1 CPT 5.8µM, HT1080 IDH1KD tx inconclusive, HT1080NT lethal inconclusive, TDP1 cell noCPT 6.5µM
CC(=O)c1cccc(NC(=O)N2CCC(NC(=O)C3CCCCC3)CC2)c1	none
COc1ccc(C(C(=O)NCc2ccccc2)n2c(-c3ccccn3)nc3ccccc32)cc1 (centres undefined)	DT40 TDP1 CPT 16.4µM, HT1080 IDH1KD tx inconclusive, HT1080NT lethal inconclusive, TDP1 cell noCPT inconclusive
CCn1cc(C(=O)NCc2ccco2)c(=O)c2cc(F)c(N3CCN(C(=O)c4ccco4)CC3)cc21	DT40 TDP1 CPT 21µM, IL1B secr inh inconclusive, TDP1 cell noCPT inconclusive
COc1cc(OC)cc(-c2oc(=O)c3cc(OC)c(OC)cc3c2C#CCCCO)c1	DT40 TDP1 CPT inconclusive, TDP1 cell noCPT inconclusive
Cc1nc(-c2ccccc2)c(Cc2ccccc2O)c(=O)[nH]1	DT40 TDP1 CPT 5.8µM, TDP1 cell noCPT 5.2µM
Cn1c(=O)c2cc(NC(=S)NC3CCCCC3)ccc2n1C/C=C/c1ccccc1	DT40 TDP1 CPT inconclusive, IL1B secr inh inconclusive
Cc1ccc(-c2nc3c(Cl)cc(Cl)cc3c(=O)n2O)cc1	DT40 TDP1 CPT inconclusive, TDP1 cell noCPT 18µM
CCC(=O)N1CCN(c2c(Cl)cccc2[N+](=O)[O-])CC1	DT40 TDP1 CPT inconclusive, TDP1 cell noCPT inconclusive
C=CCN(C(=O)CSC1=NC(=O)CN1C(C)=O)c1nc(C)c(-c2ccccc2)s1	DT40 TDP1 CPT inconclusive, HT1080 IDH1KD tx inconclusive, IL1B secr inh -89, HT1080NT lethal inconclusive, TDP1 cell noCPT 18µM
COc1cccc2sc(N(CCCN(C)C)C(=O)COc3ccc(Cl)cc3)nc12	DT40 TDP1 CPT inconclusive, TDP1 cell noCPT inconclusive
COc1ccc(CC2(CO)CCN(Cc3ccc4c(c3)CCO4)CC2)cc1	HT1080 IDH1KD tx 21µM, IL1B secr inh inconclusive, HT1080NT lethal inconclusive
O=C(Nc1ccc2c(c1)CCCN2C(=O)c1ccccc1)c1ccccc1	DT40 TDP1 CPT inconclusive, HT1080 IDH1KD tx inconclusive, HT1080NT lethal inconclusive, TDP1 cell noCPT 14.6µM
Cc1ncc2c(c1CNC(=O)c1ccc3c(c1)OCO3)CCN(C(=O)/C=C/c1ccccc1Cl)C2	none (no result: HT1080 IDH1KD tx, IL1B secr inh, HT1080NT lethal)
CCOC(=O)c1cn2nc(Oc3ccc(OC)cc3)ccc2n1	DT40 TDP1 CPT inconclusive, TDP1 cell noCPT 6.5µM
O=C(NCc1ccc(OC(F)(F)F)cc1)C1CC(c2ccc(C(F)(F)F)cc2)=NO1 (centres undefined)	DT40 TDP1 CPT inconclusive, HT1080 IDH1KD tx inconclusive, HT1080NT lethal inconclusive, TDP1 cell noCPT inconclusive
COc1ccc(O)c(C(=O)c2cc(C#N)c(=O)n(Cc3ccccc3)c2)c1	DT40 TDP1 CPT inconclusive, TDP1 cell noCPT inconclusive
Fc1ccccc1C1c2cccn2CCN1C(=S)Nc1cccc(Br)c1 (centres undefined)	none
CCNc1nc(NCC)n2c(SCC(=O)c3ccc(C(C)C)cc3)nnc2n1	DT40 TDP1 CPT 23µM, TDP1 cell noCPT 26µM
COc1ccc(CCNC(=O)c2cc(S(=O)(=O)N3CCc4ccccc43)ccc2F)cc1OC	DT40 TDP1 CPT 12µM, TDP1 cell noCPT 6.5µM
Cc1ccc2[nH]c(=O)c(CN(C(=O)c3cccc([N+](=O)[O-])c3)C(C)C)cc2c1	TDP1 cell noCPT inconclusive
CCNC(=O)COC(=O)c1cc(C)n(-c2ccccc2)c1C	none
CC12CCC(C(=O)N/N=C/c3ccc(O)cc3O)(OC1=O)C2(C)C (centres undefined)	DT40 TDP1 CPT 10µM, HT1080 IDH1KD tx inconclusive, TDP1 cell noCPT 10µM
Cc1cccc(C)c1-n1c(C)nn(CC2CC2)c1=O	none
